# Compound activity as filed in PubChem BioAssay.
# DT40 TDP1 CPT: qHTS for Inhibitors of human tyrosyl-DNA phosphodiesterase 1 (TDP1): qHTS in cells in presence of CPT; chicken DT40 Tdp1-/-;hTDP1 cells + 20 nM CPT, ATP luminescence, 48 h; Potency, µM (series often up to 46.2 µM), for inactives: at the top dose activity change, negative = growth inhibition, hits mostly inhibitors; hit rate 12% among 420,000; AID 686979, 2013; note: nearly all actives have a fitted effect of over 55% in size
#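 Chicken DT40 Tdp1-/- cells stably complemented with human TDP1 were seeded at 400 cells/well in medium containing 20 nM camptothecin, exposed to pin-transferred compounds, and grown at 37 °C for at least 48 hr. Viability was read as ATP luminescence.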
# RORg inh: qHTS for inhibitors of ROR gamma transcriptional activity; Potency, µM (top dose mostly 53.6 µM), without a hit: at the highest dose activity change, negative = inhibition, most hits filed as inhibitors; AID 2551, 2010; Drosophila S2 Gal4-RORgamma UAS-luciferase reporter, 20 h; Nuclear receptor ROR-gamma (Mus musculus), P51450; hit rate 5.4% among 310,000; note: nearly all actives have a fitted effect of over 60% in size
#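 Stably transfected Drosophila Schneider cells are the test system, with ROR gamma fused to Gal4 and luciferase under UAS control; luminescence is read after 20 hr of 700 uM copper sulfate induction at ambient temperature.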
# ELG1 DNA repair: qHTS screen for small molecules that inhibit ELG1-dependent DNA repair in human embryonic kidney (HEK293T) cells expressing luciferase-tagged ELG1. HEK293T ELG1-luciferase reporter, luminescence, 16 h; DNA damage induced by 5-fluorouridine. Potency, µM (top dose mostly 46.1 µM), without a hit: at the highest dose activity change, negative = inhibition, most hits filed as inhibitors. AID 504467, 2011. hit rate 2.3% among 330,000; note: nearly all actives have a fitted effect of over 55% in size
#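 Cells (2,000 per well) received 5-fluorouridine plus test compound or DMSO and were incubated 16 hr at 37 °C, 5% CO2. Luciferase activity was read by luminescence 30 min after ONE-Glo addition; signal suppression marked inhibition of damage-induced ELG1 function.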
# TDP1 cell noCPT: qHTS for Inhibitors of human tyrosyl-DNA phosphodiesterase 1 (TDP1): qHTS in cells in absence of CPT. DT40 Tdp1-/- hTDP1 cells, no CPT, ATP luminescence, 48 h. Potency, µM (top dose mostly 46.2 µM), for the others: at the top dose activity change, negative = growth inhibition, usual class: inhibitors. hit rate 15% among 420,000. AID 686978, 2013; note: nearly all actives have a fitted effect of over 55% in size
#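 Cells were dispensed at 400 per well, compounds added by pin tool, plates incubated ≥48 hr at 37 °C, then CellTiter-Glo added for 30 min at room temperature before luminescence reading. Line: DT40 Tdp1-/- complemented with hTDP1; camptothecin omitted.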
# ALOX12 inh: Primary qHTS assay for inhibitors of human arachidonate 12S-lipoxygenase (ALOX12): Round 2. purified 12hLO, xylenol orange hydroperoxide absorbance. Potency, µM (doses to about 108 µM), without a hit: at the top dose activity change, negative = inhibition, actives largely listed as inhibitors. hit rate 1.1% among 580,000. AID 1671190, 2021
#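 Purified human 12hLO (150 nM final) in 25 mM Hepes, 0.01% Triton X-100, pH 7.0 was preincubated 15 min at room temperature with compound. Then 40 uM arachidonic acid was added, 30 min. Hydroperoxide was read by Fe-XO absorbance ratio 573/405 nm.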
# Gal4-VP16 FLuc: VP16 counterscreen qHTS for inhibitors of ROR gamma transcriptional activity. Drosophila S2 Gal4-VP16 UAS-luciferase, luminescence, 20 h. Potency, µM (doses to about 53.6 µM), without a hit: top-dose activity, negative = inhibition, most hits filed as inhibitors. hit rate 3.5% among 310,000. AID 2546, 2010;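 note: Gal4-VP16 expression switched on by copper sulfate through the metallothionein promoter; nearly all actives have a fitted effect of over 50% in size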
# * = called active by the depositor; u = inconclusive; x = no result shown; [ ] = another dose, or the depositor's remark. A selection: hits, their analogues and other compounds. The true share with any hit is near 15%. Calls come from the whole dose curve; as a rule, active = well fitted curve in the direction sought with a large enough effect; inconclusive = small, poorly fitted or top-dose-only effect, or another doubt; inactive = no such curve, though single readings can be large; an effect the other way counts as inactive or inconclusive. % is set by controls: 0 for no effect and ±100 for the full control effect; potency is the fitted concentration of half-maximal effect.
SMILES,DT40 TDP1 CPT,RORg inh,ELG1 DNA repair,TDP1 cell noCPT,ALOX12 inh,Gal4-VP16 FLuc
O=C(CCNS(=O)(=O)c1ccccc1C(F)(F)F)N1CCN(C(c2ccccc2)c2ccccc2)CC1,12µM*,x,-15%,8.2µM*,2%,x
COc1ccc(NS(=O)(=O)c2ccc3c(c2)CC(C)N3C(=O)C2CCC2)cc1OC (stereo not drawn),1µM*,x,x,0.65µM*,-1%,x
CC1(CCCCc2ccccc2)COc2ccc(C(=O)NCc3ccncc3)cc2N1 (stereo not drawn),x,x,x,x,7%[176 µM],x
CC1(C)C2CCC1(CS(=O)(=O)NCc1ccc(C(F)(F)F)cc1)C(=O)C2 (stereo not drawn),u,19%,u,12µM*,x,-1%
C=CCOc1ccccc1N,x,x,x,x,5.6µM*,x
CCOc1ccc(C(=O)CSCCC(=O)O)cc1,-2%,0.28µM*,u,-9%,-18%,0.32µM*
COc1ccc(-c2noc(-c3cccc(OCC(=O)N4CCN(c5ccccc5)CC4)c3)n2)cc1,x,x,x,x,-12%,x
O=C(C(=O)N1CCN(C(=O)Cc2ccccc2)CC1)c1cccc(C(F)(F)F)c1,x,x,x,x,-2%,x
O=C(N/N=C/C=C/c1ccccc1)c1ccccn1,3%,-36%,u,0%,216%,-17%
COC(=O)[C@]1(C)CCC[C@]2(C)c3ccc(C(C)C)cc3C(=O)CC12 (stereo partly drawn),u,1%,x,23µM*,x,-2%
COc1ccccc1CNC(=O)c1oc2c(c1C)-c1nn(Cc3ccc(Cl)cc3)cc1CC2,16µM*,x,x,21µM*,u,x
CN(C)C1=NC[C@H](Cc2ccccc2)N1CCC1CCCC1,21µM*,x,-10%,u,-4%,x
Cc1nnc2n1CCC(NC(=O)NCCc1ccccc1)CC2 (stereo not drawn),x,x,x,x,29%,x
O=C(/C=C/c1c(Cl)cccc1Cl)n1cccn1,u,u,-19%,16µM*,12%,11µM*
CCOC(=O)C1(CCCc2ccccc2)CCN(C(=O)c2cnc(C)cn2)CC1,26µM*,u,16µM*,21µM*,0%,7%
COc1ccc(/C=C/c2ccncc2)cc1OC,7%,-20%,u,-9%,-2%,3%
O=C(NNC(=O)c1cccs1)c1ccccn1,16µM*,x,x,u,12%,x
COc1cc2c(cc1OC)C(C)N(C(=O)c1c(C)noc1C)CC2 (stereo not drawn),u,-3%,-8%,13µM*,79%,-3%
Cc1cc(-c2ccccc2)cc(C)n1,-1%,x,x,-12%,0%,x
COc1ccc(CNC(=O)C2CCN(c3nnc(-n4cccc4CNc4ccc(C)cc4)s3)CC2)c(OC)c1,16µM*,x,x,13µM*,-4%,x
CCCCN(CCCC)C(=O)c1csc(Br)c1,x,x,x,x,-39%,x
CCCCc1c(C)nc(Nc2nc(C)c3cc(OC)ccc3n2)[nH]c1=O,x,x,x,x,29%,x
Cc1cccnc1NCc1ccc(O)c2ncccc12,4.6µM*,u,11%,5.8µM*,u,2.8µM*
O=C(c1ccc(F)c(F)c1)N(C1CCCCC1)C1CCCCC1,x,x,x,x,-4%,x
